Assay outcomes deposited in PubChem by National Center for Advancing Translational Sciences (NCATS).
MLL CXXC-DNA inh: inhibitors of human MLL CXXC domain-DNA interaction | Q03164 | MLL-CXXC / FITC-HOXA9 DNA fluorescence polarization | Potency, µM (series often up to 115 µM), for inactives: at the highest dose activity change, negative = inhibition, most hits filed as inhibitors | 290,000 compounds, 0.037% hits | AID 2662; active means well fitted inhibition curve with a large enough effect in the polarisation, with a control signal flat, not every such curve was filed as active; inconclusive means small, poorly fitted or top-dose-only effect, or effect the other way, or a change in a side signal; inactive means no such curve, though single readings can be large or run the other way; the % refers to the polarisation; further: potency means the concentration at half of the fitted maximal effect
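Purified MLL-CXXC (added from a 7 uM solution) was preincubated 5 min at ambient with pinned compounds in 50 mM Tris-HCl pH 7.5, 50 mM NaCl, 1 mM DTT, 0.05% BSA. Fluorescein-labeled HOX-A9 DNA (50 nM solution) followed, 30 min, then polarization read.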
aGal spleen mod: inhibitors or activators of human alpha-galactosidase in spleen homogenate; Potency, µM (top dose mostly 80 µM), for inactives: top-dose activity change, negative = inhibition, most hits filed as inhibitors; 240,000 compounds, 0.008% hits; human spleen homogenate, 4MU-alpha-Gal fluorescence, 40 min; P06280;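 further: potency means the concentration at half of the fitted maximal effect; 0% = enzyme with vehicle and -100% = no enzyme basal signal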
Target sequence (P06280 32-429 limits assumed): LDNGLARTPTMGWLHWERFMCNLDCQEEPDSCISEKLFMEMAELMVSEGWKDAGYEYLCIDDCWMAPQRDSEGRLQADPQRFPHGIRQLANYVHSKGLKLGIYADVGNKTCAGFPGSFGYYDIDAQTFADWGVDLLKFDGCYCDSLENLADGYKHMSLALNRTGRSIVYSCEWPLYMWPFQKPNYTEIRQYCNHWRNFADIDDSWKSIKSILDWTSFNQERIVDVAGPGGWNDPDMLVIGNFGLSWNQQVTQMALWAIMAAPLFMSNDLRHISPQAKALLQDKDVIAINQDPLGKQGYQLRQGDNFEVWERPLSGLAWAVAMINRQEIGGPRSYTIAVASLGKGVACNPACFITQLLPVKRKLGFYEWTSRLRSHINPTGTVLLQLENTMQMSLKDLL
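Human spleen homogenate (1 ug) was the enzyme source, with 4-methylumbelliferyl-alpha-D-galactopyranoside (1 mM final) in pH 5.0 citrate buffer with 0.01% Tween-20. Compounds were titrated; after 40 min at 37C, NaOH/glycine stop, 4-MU fluorescence read; AC50 from Hill fits.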
GLA inh pH 4.5: inhibitors of human alpha-galactosidase A at pH 4.5; P06280; purified enzyme, 4-MU-alpha-Gal fluorescence, pH 4.5; activity change, negative = inhibition, % at 105 µM; 230,000 tested, under 10 active;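 further: 0% = full activity with enzyme and -100% = basal without enzyme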
Integrin act MD: integrin-mediated muscular dystrophy alleviation activation; AID 624291; Potency, µM (series often up to 38.3 µM), for the others: at the highest dose activation, usual class: activators; 350,000 compounds, 0.064% hits; alpha7betagal myoblasts, beta-gal FDG fluorescence, 48 h;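 further: potency means the concentration at half of the fitted maximal effect; 100% = response of the positive control SU9516; nearly all actives have a fitted effect of over 60% in size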
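Alpha7betagal+/- myoblasts (passage 13) were plated 16-24 hr, then exposed to compounds (1:260 dilution of DMSO stock) for 48 hours at 37C. After MPER lysis, β-galactosidase reporter activity was read as FDG fluorescence (ex 480/em 540) after 30 minutes.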
Menin MLL FP TR: inhibitors of human menin-MLL interaction, mutant MLL peptide | O00255 | Menin + Texas Red MLL mutant peptide, fluorescence polarization | Potency, µM (series often up to 61.6 µM), without a hit: at the top dose FP activity change, negative = inhibition, actives largely listed as inhibitors | 270,000 compounds, 0.23% hits; active means well fitted inhibition curve with a large enough effect in the polarisation, with a control signal flat, not every such curve was filed as active; inconclusive means small, poorly fitted or top-dose-only effect, or effect the other way, or a change in a side signal; inactive means no such curve, though single readings can be large or run the other way; the % refers to the polarisation; further: potency means the concentration at half of the fitted maximal effect; % of control where 0% means no effect
Menin-MLL FL inh: inhibitors of human menin-MLL interaction, wild-type MLL peptide; Fluorescence polarization, fluorescein-MLL peptide displacement from menin; FP activity change, % at 61.4 µM; 290,000 tested, under 10 active; AID 1766; active means well fitted curve in the direction sought with a large enough effect in the polarisation, not every such curve was filed as active; inconclusive means small, poorly fitted or top-dose-only effect, or effect the other way, or a change in a side signal; inactive means no such curve, though single readings can be large or run the other way; the % refers to the polarisation; further: % of control where 0% means no effect
Numbers without * were called inactive; u = inconclusive; x = not tested or not shown; ! = a repeat was not active; [ ] = remark or other dose. The full list was thinned out, with hits kept by preference. Unless noted, the call rests on the fitted dose curve; in most records, active means well fitted curve in the direction sought with a large enough effect; inconclusive means small, poorly fitted or top-dose-only effect, or another doubt; inactive means no such curve, though single readings can be large; an effect the other way counts as inactive or inconclusive.

SMILES | MLL CXXC-DNA inh | aGal spleen mod | GLA inh pH 4.5 | Integrin act MD | Menin MLL FP TR | Menin-MLL FL inh
C[C@@H]1CC2[C@@H]3C[C@H](F)C4=CC(=O)C(Cl)=C[C@]4(C)[C@@]3(F)[C@H](O)C[C@]2(C)[C@@]1(O)C(=O)CO (stereo partly specified) | 1% | x | x | x | 5% | -4
CCOP(=O)(OCC)c1nc(-c2ccccc2)oc1N1CCCCC1 | 7% | x | x | 1% | 32µM* | 4
O=C(Nc1ccc(N2CCN(C(=O)c3ccccc3F)CC2)cc1)c1cncc(Br)c1 | 17% | x | x | 13µM* | x | x
O=C(O)CC[C@@H](C(=O)O)N1C(=O)c2ccccc2C1=O | -16% | 7.9µM*! | -1 | x | -5% | 0
O=C(Nc1nc(-c2ccccc2)cs1)C1COc2ccccc2O1 (stereo unspecified) | 17% | -2% | -1 | -6% | -20% | 5
COC(=O)[C@@H]1CC[C@H](C)[C@@H](c2ccc(C)cc2)N1C(=O)c1ccc(/C=N\OC[C@@H](C)[C@H](OCc2ccccc2)C(C)C)cc1 | x | 5%[17.5 µM] | x | x | -24%[11.7 µM] | 2[11.7 µM]
COc1ccc(/C=C2/C(=O)ON=C2C)cc1Br | -2% | x | x | 0% | -2% | 0
CO/N=C\CC(=O)Nc1ccc(Cl)c(Cl)c1 | -9% | -2% | 4 | -5% | 25µM* | 0
COc1ccc(CC(=O)Nc2ccc(S(=O)(=O)Nc3nccs3)cc2)cc1 | -4% | x | x | -27% | 11% | 2
COc1ccc(S(=O)(=O)N(NC2=NS(=O)(=O)c3ccccc32)C(=O)C(C)C)cc1 | -2% | -2% | 5 | 2.5µM* | 2% | -4
COc1ccc(CCNC(=O)Cn2nnc(C(=O)Nc3ccc(Br)cc3)c2N)cc1OC | 10% | x | x | 11µM* | x | x
O=C(COC(=O)CCc1c[nH]c2ccccc12)NCc1ccccc1 | 10% | -3% | 2 | 4% | 8% | 1
CCn1c(CSc2nnc3ccccn23)nc2cc(C(=O)O)ccc21 | u | 5% | 6 | 14% | u | u
CCc1cccc2cc(C(O)CNC(C)(C)C)oc12 (stereo unspecified) | x | -9% | x | x | -8% | 0
Cc1cn(C2OC(COC(=O)c3ccccc3)C(OC(=O)c3ccccc3)C2OC(=O)c2ccccc2)c(=O)[nH]c1=O (stereo unspecified) | -10% | 2% | -13 | -18% | -6% | 1
CC/C=C\C/C=C\C/C=C\C/C=C\C/C=C\C/C=C\CCC(N)=O | x | -11% | -5 | x | -7% | -1
CCOc1cc(/C=C2\C(=O)NN(c3ccccc3)C2=O)cc([N+](=O)[O-])c1O | u | -4% | 2 | -10% | u | -7
COc1ccc(Cl)cc1NC(=O)Cn1c(=O)oc2ccccc21 | 2% | x | x | -12% | u | 10
CC(=O)Oc1ccc(C(=C2CCCCC2)c2ccc(OC(C)=O)cc2)cc1 | 0% | -9% | x | x | 2% | -2
COC(=O)C1=C(C(=O)OC)[C@@H]2N(C)c3ccccc3[C@@]23C[C@@H](C(=O)OC)N(S(=O)(=O)c2ccc(C)cc2)C3=N1 | x | -3%[17.5 µM] | 5 | x | -15%[11.7 µM] | 0[11.7 µM]
CC1=CC2=C(OC1N(C)C)c1cccc3cccc(c13)C2=O (stereo unspecified) | -7% | -18% | -7 | -14% | 28µM* | u
N#Cc1sc2nc(-c3cccs3)cc(-c3ccc(Cl)cc3)c2c1N | -10% | -2% | -3 | 14% | 25µM* | u
O=C(Cn1cnc2sc(-c3ccccc3)cc2c1=O)NCc1ccccc1 | -1% | 4% | 3 | -3%[7.66 µM] | u | 6
Fc1ccccc1COc1ccc(Br)cc1CNCc1ccncc1 | -20% | 7% | -7 | -23% | u | -1
COC(=O)C/C=C\[C@@H](C)[C@@H](/C=N\O[C@@H](C)c1cc(-c2c(C)cc(C)cc2C)no1)OC | x | -4%[17.5 µM] | x | x | -11%[11.7 µM] | 0[11.7 µM]
SMILES | MLL CXXC-DNA inh | aGal spleen mod | GLA inh pH 4.5 | Integrin act MD | Menin MLL FP TR | Menin-MLL FL inh
CC12C=C(/C=C/CCc3ccco3)C(C)(C1)[C@H](CCc1ccco1)CC2=O (stereo partly specified) | x | 1% | -9 | x | 1% | 3
CC(C)C[C@@H](CC(=O)N[C@@H](CCCN)CC(=O)N[C@@H]1CCNC[C@H]1C(=O)N[C@H](CC(=O)N[C@@H](CCC(=O)O)CC(=O)O)Cc1ccccc1)NC(=O)[C@@H]1CCCC[C@H]1N | x | -1% | -8 | x | -2% | -7
COC(=O)C1=C(C(=O)OC)[C@@H]2Nc3ccccc3[C@@]23C[C@@H](C(=O)OC)N(S(=O)(=O)c2ccc(C)cc2)C3=N1 | x | 0%[17.5 µM] | 8 | x | -9%[11.7 µM] | -1[11.7 µM]
CCCCCCCCCCCCCCCC(=O)NCC(=O)O | x | 2% | 2 | x | 8% | -3
COc1ccc(/C=N/Nc2cc(C)nc3ccc(OC)cc23)c(OC)c1 | u | x | x | -41% | 13µM* | -10
Cc1ccc(O)c(Nc2c3ccccc3nc3ccccc23)c1 | 30% | x | x | -11% | 13µM* | -12
CN(C)c1ccc(NC(=O)N2CCOCC2)cc1 | 6% | 8% | 2 | 12% | 20µM* | 0
CC1=CC(=O)c2c(O)ccc(O)c2C1=O | 32µM* | -8% | -8 | x | u | u
CCOc1ccc2ccccc2c1C1NC(=O)N(C)C(C)=C1C(=O)OCCOC (stereo unspecified) | 7% | x | x | 6.3µM* | -25% | 4
CCNC(=O)Cc1c(OC)ccc2cc(Br)ccc12 | -12% | 11% | -1 | -23% | -12% | 0
COCCN1C(=O)N[C@@H](c2cccc(C(F)(F)F)c2)C(C(C)=O)=C1C | x | -4% | 0 | x | -9% | -2
C=C(C[C@]1(C(=O)OC)CC2(CC=C(C)C)C(=O)C(C(=O)CC(C)C)=C(O)C(CC=C(C)C)(C1)C2=O)C(=O)OC (stereo partly specified) | x | 8% | -1 | x | 0% | 1
CCCCC(C(=O)NC1CCCC1)N(C(=O)c1snc(C(N)=O)c1N)c1ccc(C)cc1 (stereo unspecified) | -5% | x | x | 10µM* | 10% | 3
CCn1c(C)nc2cc(-c3nc4n(n3)Cc3ccccc3-4)ccc21 | -9% | -14% | 7 | 3% | 28µM* | 1
O=C(O)c1cc(N=Cc2c(O)c3ccccc3oc2=O)ccc1O | 2% | x | x | 7.1µM* | 21% | -1
COc1ccc2nc(C)cc(N/N=C/c3ccccc3)c2c1 | x | x | x | -54% | x | x
COc1ccccc1-c1coc2c(CN3C(C)CCCC3C)c(O)ccc2c1=O (stereo unspecified) | -2% | x | x | 2.2µM* | 12% | 0
